# High-throughput results from PubChem BioAssay.
# The list is not random: actives were taken first. Their share in the collection is about 11%.
# ALDH1A1 inh: ALDH1A1 (human) enzyme inhibition. Purified ALDH1A1, NADH fluorescence, propionaldehyde substrate. P00352. 7.3% of 220,000 active. Potency, µM (series often up to 75.3 µM), inactives show at the top dose activity, negative = inhibition, usual class: inhibitors;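 further: potency means the concentration at half of the fitted maximal effect; plate controls were no enzyme wells and a reference inhibitor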
# HPGD block: inhibitors of human 15-hydroxyprostaglandin dehydrogenase (HPGD). P15428. purified HPGD, NADH fluorescence kinetic, PGE2 substrate. Potency, µM, for the others: top-dose activity change, negative = inhibition, most hits filed as inhibitors. 4.3% of 150,000 active; further: potency means the concentration at half of the fitted maximal effect
# Target sequence (P15428 whole entry, looked up): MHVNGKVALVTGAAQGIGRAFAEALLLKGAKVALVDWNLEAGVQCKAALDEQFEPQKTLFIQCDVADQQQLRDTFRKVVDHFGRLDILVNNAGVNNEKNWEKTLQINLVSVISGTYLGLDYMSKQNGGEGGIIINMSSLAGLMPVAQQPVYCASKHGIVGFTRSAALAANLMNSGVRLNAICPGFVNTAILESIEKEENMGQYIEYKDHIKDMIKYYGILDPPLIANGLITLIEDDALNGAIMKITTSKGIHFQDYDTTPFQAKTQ
#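 20 nM HPGD preincubated 15 min at room temperature with compound in 50 mM Tris-HCl pH 8, 0.01% Tween 20. Started with 1 mM NAD+ and 30 uM prostaglandin E2; NADH fluorescence (360/450 nm) read 5 times over 30-s intervals, last minus first.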
# PNC assembly inh: inhibitors of perinucleolar compartment assembly. PC3M PTB-GFP, PNC prevalence imaging, 16 h; hits give low values. activity change (PNC), negative = inhibition, % at 10 µM. AID 2417. 3.1% of 140,000 active;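 active means readout at or below -70, meaning at least 70% loss of cells showing the perinucleolar compartment, a nuclear body marking cancer cells; inconclusive means readout between -30 and a set limit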;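 further: plate controls were DMSO wells for no effect and camptothecin positive control wells for full effect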
#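 PC3M cells stably expressing PTB-GFP, 750–1000 cells/well, treated 16 h at 37 °C with compound (23 nl of library stock), in duplicate. After paraformaldehyde fixation and Hoechst stain, imaged at 20x; PNC prevalence scored by image analysis.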
# Starred values were filed as active, the others as inactive; ? = inconclusive; / = no result shown; ! = not active in a repeat; [ ] = remark or other dose. Unless noted, the call rests on the fitted dose curve; in most records, active means well fitted inhibition curve with a large enough effect (not every such curve was filed as active); inconclusive means small, poorly fitted or top-dose-only effect, or another doubt; inactive means no such curve, though single readings can be large or run the other way. Unless noted, on the % scale 0 is the no-effect control and ±100 the full control effect.
SMILES,ALDH1A1 inh,HPGD block,PNC assembly inh
Cc1ccccc1CSc1nnc(C)c(=O)[nH]1,?,?,20
COc1ccc(N=C2S/C(=C\c3ccc(N4CCOCC4)o3)C(=O)N2CCc2c[nH]c3ccccc23)cc1,8.9µM*,?,?
COc1ccccc1NC(=S)Nc1ccc2cn[nH]c2c1,-14%,/,/
Nc1ncnc(Sc2ccc(Cl)cc2)c1[N+](=O)[O-],4%,-5%,-103*
O=C(CSc1nc2ccccc2[nH]1)c1ccco1,-7%,-6%,-10
O=C(CN(Cc1ccc2c(c1)OCO2)C(=O)c1cnsn1)NC1CCCC1,0%,/,-19
COCCCn1cc(C(=O)c2ccccc2OCC(=O)Nc2cccc(F)c2)cc(C#N)c1=O,-10%,/,/
CN=c1scc(C)n1/N=C/c1ccc(O)cc1,1%,-17%,15
O=C(NN=C1CCCCC1)c1ccccc1OCc1ccc(F)cc1,?,-5%,6
CCOC(=O)c1c2c(n3ccccc13)C(=O)c1ccccc1C2=O,?,-4%,/
C=CCNC(=O)C(=O)NN=C1CCN(C)CC1,9%,-2%,?
COc1ccc(N2C(=O)C(CC(N)=O)N(NC(=O)c3cccc(OC)c3)C2=S)cc1 (stereo unspecified),24%,/,/
CC1CCN(S(=O)(=O)c2ccc(S(=O)(=O)NCC(=O)C(C)(C)C)cc2)CC1,13%,-2%,-26
COc1ccc2c(c1OC)C(=O)N1N=C(c3ccc(Br)cc3)CC21 (stereo unspecified),-1%,-22%,-28
O=C(O)/C=C\C(=O)NC1CCCCC1,12%,-1%,-29
O=C(O)c1c2c(nc3ccc(S(=O)(=O)N4CCC(C(=O)NC5CCCCCC5)CC4)cc13)CCCC2,-1%,/,/
CC1(C)C=Cc2c(c3ccccc3[nH]c2=O)O1,1%,-11%,-21
Cc1ccc(S(=O)(=O)N/N=C/c2c(F)cccc2Cl)cc1,28µM*,-9%,-2
CCCOC(=O)c1ccc(O)cc1,10µM*!,-5%,/
NC(=O)c1cc([N+](=O)[O-])ccc1N1CCCCC1,?,-15%,18
CCOc1ccc(-c2cc(N)n(S(=O)(=O)c3ccc(OC)c(OC)c3)n2)cc1,?,-12%,?
Cn1c(=O)c2ncn(CC(=O)NCCOCc3ccccc3Cl)c2n(C)c1=O,-1%,-12%,31
O=C(c1ccc(C(F)(F)F)cc1)C1CCCN(C(=O)CCN2CCCO2)C1 (stereo unspecified),6%,/,/
CCOC(=O)N1CCN(c2c(NCCN3CCN(Cc4ccccc4)CC3)c(=O)c2=O)CC1,?,-29%,5
CN(c1cccc(NC(=O)CN(c2cccc(Cl)c2)S(=O)(=O)c2ccc(Cl)cc2)c1)S(C)(=O)=O,0%,-6%,?
SMILES,ALDH1A1 inh,HPGD block,PNC assembly inh
Cc1cc(C)c2nc3c(c([C@H](O)C4CCCCN4)c2c1)CC/C3=C/c1ccc(Cl)cc1 (stereo partly specified),10%[13.5 µM],-1%,/
COc1ccc(NS(=O)(=O)c2cccc(NC(=O)c3cnccn3)c2)cc1Br,1%,/,/
CC1(C)NC(=O)N(CC(=O)O)C1=O,4%,-12%,-8
Cc1ccc2nc(N3CCN(c4ccccc4)CC3)c(C=O)c(=O)n2c1,-14%,/,/
N#Cc1cc(C#N)c(N2CCN(c3ccccn3)CC2)nc1N,?,-8%,57
COCCN1Cc2cccc(C(=O)Nc3ccc(C)cc3)c2C1=O,-5%,/,/
C/C=C(\C)CN1CCN(c2cc(C)ccc2C)CC1,16µM*,-15%,-29
COc1ccccc1N1CCN(C(=O)c2sc3nc(-c4ccccc4)cn3c2C)CC1,5%,-5%,-95*
Cc1ccc(C(C[N+](=O)[O-])n2nc(C)cc2C)cc1 (stereo unspecified),?,16µM*,26
COC(=O)CCC(=O)OC1(C)C(=O)C2=CN(c3ccccc3)C(c3ccc(OC)cc3)=CC2=C(Br)C1=O (stereo unspecified),3.5µM*,-12%,/
CCN1C(C)=C(C(=O)OC)C(c2ccccc2)N2C(=O)[C@@]3(C(=O)OC)O[C@@]12C1C(=O)N(c2ccccc2)C(=O)C13 (stereo partly specified),8%[13.5 µM],/,/
O=C(Nc1nn[nH]n1)c1cc(-c2ccc(Cl)c(Cl)c2Cl)nc2ccccc12,-10%,/,/
CC(=O)N1CCN(C(=S)c2ccc([N+](=O)[O-])cc2)CC1,22µM*,32µM*,14
O=C(CSc1nnc(CNc2ccccc2)o1)N1CCc2ccccc21,16µM*,-9%,?
CCOC(=O)CNC(=O)N1CCCC(CCC(=O)NCc2ccc(F)c(F)c2)C1 (stereo unspecified),32µM*,/,/
CCN(CC)S(=O)(=O)c1ccc2oc(C(=O)N3CCc4ccccc4C3)c(C)c2c1,?,28µM*,?
CCCC1=[N+](CC(=O)c2ccc(C)cc2)CCn2cccc21,7%,-5%,10
Cc1onc(-c2ccccc2Cl)c1C(=O)NC1C(=O)N2C1SC(C)(C)C2C(=O)O (stereo unspecified),-12%,?,/
CC1CC(C)CN(CC(O)COCCOc2ccc(Br)cc2)C1 (stereo unspecified),6%,-5%,-102*
Cc1ccc(S(=O)(=O)NC(C(=O)Oc2ccc3c(C(F)(F)F)cc(=O)oc3c2)c2ccccc2)cc1 (stereo unspecified),-6%,?,-11
O=C(N/N=C/c1cccc(O)c1)c1ccc(COc2cccc3cccnc23)cc1,3%,/,/
CCOC(=O)c1ccccc1NC(=O)CSc1ncc(C(=O)OCC)c(N)n1,20µM*,-7%,-26
Cn1c(N)c(C(=O)COC(=O)c2ccc(Cl)c(S(=O)(=O)N3CCCCC3)c2)c(=O)n(C)c1=O,9%,16µM*,67
COc1ccc(C2C(C(N)=O)=C(C)Nc3nc(-c4ccccc4Cl)nn32)c(OC)c1 (stereo unspecified),1%,-1%,21
COc1cccc(Cn2c(=O)c(-c3cccc(F)c3)nc3cncnc32)c1,-7%,20µM*,/
SMILES,ALDH1A1 inh,HPGD block,PNC assembly inh
CS(=O)(=O)N(CC(=O)N1CCN(c2ccccc2)CC1)c1ccc(Cl)c(C(F)(F)F)c1,1%,-20%,41
CCn1c(C(=O)NCc2cccnc2)cc2sc(Cl)cc21,-4%,16µM*,43
CC(C)(C)NC(=O)C1CCCN(S(=O)(=O)c2cccc3cccnc23)C1 (stereo unspecified),3%,-3%,35
O=C(CCCOc1ccc(Cl)cc1Cl)NCCCO,-1%,-10%,?
COc1cc2cc(C(c3nnnn3C3CCCC3)N3CCc4ccccc43)c(=O)[nH]c2cc1OC (stereo unspecified),-11%,-8%,?
CC1=CC(=C(C#N)C#N)C=C(C)N1CCC(C)C,28µM*,/,/
COc1ccccc1NC(=S)NC(=O)c1c(-c2ccccc2Cl)noc1C,0.89µM*,/,/
CCC(=Nc1ccccc1)C1=C(O)CC(C)(C)CC1=O,-2%,/,/
Cc1cccc(N2CCN(C(=S)c3ccc([N+](=O)[O-])cc3)CC2)c1,2.5µM*,7.9µM*,-27
CC(C)c1nc(SCC(=O)c2ccccc2)c2c(=O)n(C)c(=O)n(C)c2n1,4%,-10%,?
COc1ccc2c(c1)c(C(=O)CNc1nc(C)cs1)c(C)n2C,?,-20%,-14
